Compound activity deposited in PubChem BioAssay by The Scripps Research Institute Molecular Screening Center.
Shown are actives, neighbours in structure and some others; about 1.9% of the full set was active somewhere.
PLCb3 inh: blocks human PLC-beta3 enzyme activity. Q01970. AID 720704. Purified PLC-beta3, fluorogenic substrate, fluorescence. 370,000 tested, 0.18% active. inhibition, % at 12.2 µM; in the data active = inhibition above about 11%;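 also: 0% = median of compound wells on plate and 100% = full blocker control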
MsrA inhibitor: inhibitors of bovine MsrA | purified bovine MsrA, absorbance read-out | 360,000 tested, 0.75% active | inhibition, % at 15.5 µM | AID 651718; in the data active = inhibition above about 4.5%;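 also: 0% = vehicle wells with enzyme and 100% = reference inhibitor wells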
MsrA act: activators of bovine methionine sulfoxide reductase A; purified bovine MsrA, absorbance read-out; 360,000 tested, 0.3% active; AID 602163; activation, % at 10.6 µM; in the data active = activation above about 7.5%;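 also: 0% = vehicle and 100% = reference activator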
PLCg1 inh: inhibitors of human phospholipase C gamma1; purified PLC-gamma1, fluorogenic substrate, fluorescence; inhibition, % at 12.2 µM; 370,000 tested, 0.84% active; AID 720700
Target sequence (P19174 whole entry, looked up): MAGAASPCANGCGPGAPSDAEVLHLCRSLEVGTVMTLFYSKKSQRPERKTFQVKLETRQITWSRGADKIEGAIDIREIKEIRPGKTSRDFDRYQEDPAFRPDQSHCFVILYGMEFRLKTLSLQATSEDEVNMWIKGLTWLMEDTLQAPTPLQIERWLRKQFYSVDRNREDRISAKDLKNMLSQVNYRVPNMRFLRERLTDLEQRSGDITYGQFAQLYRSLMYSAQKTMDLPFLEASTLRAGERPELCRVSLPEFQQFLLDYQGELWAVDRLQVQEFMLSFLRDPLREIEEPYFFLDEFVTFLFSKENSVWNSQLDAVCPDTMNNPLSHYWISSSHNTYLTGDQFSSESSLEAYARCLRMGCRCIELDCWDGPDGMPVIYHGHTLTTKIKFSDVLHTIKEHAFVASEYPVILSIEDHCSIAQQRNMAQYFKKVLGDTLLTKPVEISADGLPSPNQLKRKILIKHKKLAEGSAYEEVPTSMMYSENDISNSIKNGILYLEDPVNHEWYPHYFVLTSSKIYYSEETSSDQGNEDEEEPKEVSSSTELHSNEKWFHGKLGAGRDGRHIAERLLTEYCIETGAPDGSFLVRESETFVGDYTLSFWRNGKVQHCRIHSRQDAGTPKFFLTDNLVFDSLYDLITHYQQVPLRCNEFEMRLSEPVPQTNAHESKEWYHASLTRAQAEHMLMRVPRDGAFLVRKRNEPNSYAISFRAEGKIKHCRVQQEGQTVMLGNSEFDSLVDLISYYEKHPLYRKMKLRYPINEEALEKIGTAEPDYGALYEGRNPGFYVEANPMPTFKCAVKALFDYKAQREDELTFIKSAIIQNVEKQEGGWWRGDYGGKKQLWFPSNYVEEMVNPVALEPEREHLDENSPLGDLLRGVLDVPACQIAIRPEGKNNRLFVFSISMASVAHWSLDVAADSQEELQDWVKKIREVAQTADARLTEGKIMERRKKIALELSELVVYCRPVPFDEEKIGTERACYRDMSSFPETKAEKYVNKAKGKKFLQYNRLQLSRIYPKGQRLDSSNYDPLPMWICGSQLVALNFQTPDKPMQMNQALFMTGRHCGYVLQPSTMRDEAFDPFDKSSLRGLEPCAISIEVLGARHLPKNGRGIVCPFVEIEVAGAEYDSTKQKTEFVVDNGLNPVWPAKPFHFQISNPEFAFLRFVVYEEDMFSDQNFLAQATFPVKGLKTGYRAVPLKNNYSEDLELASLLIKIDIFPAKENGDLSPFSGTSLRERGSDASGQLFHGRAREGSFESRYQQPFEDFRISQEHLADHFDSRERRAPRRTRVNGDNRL
PLCg1 ctr: counter-screen for PLC-beta3 inhibitors: inhibitors of human PLC-gamma1; shares compounds with PLCg1 inh; purified PLC-gamma1, fluorogenic substrate, fluorescence; inhibition, % at 12.3 µM; 3,300 tested, 3.1% active
PLCb3 confirm: human PLC-beta3 inhibition, confirmation; inhibition, % at 12.3 µM; purified PLC-beta3, fluorogenic substrate fluorescence; AID 743261; 3,300 tested, 1% active; shares compounds with PLCg1 inh; in the data active = inhibition above about 11%
Numbers without * were called inactive; / = no result given. Rule as the data show it, unless noted: active = inhibition above about 9.5%; inactive = the rest.

SMILES | PLCb3 inh | MsrA inhibitor | MsrA act | PLCg1 inh | PLCg1 ctr | PLCb3 confirm
Cc1ccc(Nc2ncnc(N)n2)cc1C | 5.5 | -2.1 | -1.9 | 10.2* | -6.3 | 0.8
COc1cccc(NC(=O)CN(c2ccc(C)cc2)S(=O)(=O)c2c(C)nn(C)c2C)c1 | 11.9* | 0.7 | -4.4 | 2.0 | -2.3 | 1.9
O=C(N/N=C/c1cccs1)c1cnccn1 | -1.1 | 3.1 | -8.3 | 2.0 | / | /
O=C(NCc1ccccc1F)C1CCCN1C(=O)NCc1ccccc1 (stereo unspecified) | 13.5* | 1.1 | -2.5 | 3.8 | 3.8 | -0.7
COc1cc(-c2noc(CCC(=O)Nc3cccnc3)n2)cc(OC)c1OC | 12.7* | 1.4 | -4.1 | 3.7 | -0.6 | 2.1
CCc1ccc(C=NN2CCN(Cc3ccc(C)cc3C)CC2)cc1 | 1.9 | / | / | -2.8 | / | /
Nc1nc(Sc2ccc([N+](=O)[O-])cc2[N+](=O)[O-])n[nH]1 | -0.6 | 1.7 | -1.7 | 9.5* | 3.5 | 2.5
CC(=O)Nc1ccc(OC(=O)c2ccc(Cl)cc2)cc1 | 10.7* | 0.4 | -2.5 | 4.4 | -9.1 | -4.3
O=C(COC(=O)c1cccs1)NCc1ccc2c(c1)OCO2 | 1.9 | 1.7 | -8.8 | 10.4* | -5.6 | -2.6
COc1ccc(C(=O)OCCCOC(=O)c2ccc(OC)cc2OC)c(OC)c1 | -10.1 | -0.1 | -4.3 | -1.6 | / | /
C[C@@H]1CC=C[C@@H]2[C@H]1C(=O)N(Cc1ccccc1)[C@H]2c1cccc(Br)c1 | 4.4 | 1.1 | -5.6 | 11.7* | 0.4 | 0.1
COc1ccc(-c2ccc(NS(=O)(=O)c3cccc([N+](=O)[O-])c3)cc2)nn1 | -1.8 | 1.2 | -2.9 | 13.1* | -3.3 | -0.5
COC(=O)c1sc(N)c(C(=O)OC)c1CSc1nnc(-c2ccccc2Cl)n1C | -0.9 | 1.1 | -7.6 | 1.2 | / | /
O=S1(=O)CC(N2CCSCC2)CN1Cc1cn(Cc2ccc(C(F)(F)F)cc2)nn1 (stereo unspecified) | 6.5 | 1.2 | -2.4 | 13.0* | -3.2 | 1.1
CC1(C)CC(=O)c2sc(NS(=O)(=O)c3ccc(Cl)cc3)nc2C1 | -16.9 | 3.7 | -3.6 | -3.5 | / | /
CN1CCCc2cc(C=O)ccc21 | -11.7 | 1.4 | -10.4 | -9.6 | / | /
CC(C)COP(=O)(CNC(=O)CN1C(=O)c2ccccc2S1(=O)=O)OCC(C)C | 1.2 | -1.6 | -4.8 | 9.8* | -9.5 | -3.3
O=C(c1cccc([N+](=O)[O-])c1)N1CCN(c2ccc(Cl)cc2)CC1 | 2.0 | 0.9 | -3.8 | 11.2* | 2.1 | -1.2
CCOC(=O)C1CSCCS(=O)(=O)N1Cc1cccc(Cl)c1 (stereo unspecified) | 3.6 | -1.1 | / | 2.0 | / | /
Cc1cc(C(=O)O)c(CCCN)s1 | 11.6* | 1.0 | -0.5 | 5.9 | -2.2 | 1.1
c1ccc(CCn2c(SCc3ccccc3)nnc2-c2ccncc2)cc1 | 1.6 | 1.4 | -10.6 | 9.9* | -5.5 | -4.3
COc1ccccc1N1CCN(C(c2ccc(Cl)cc2)c2nnnn2C(C)(C)C)CC1 (stereo unspecified) | 5.3 | 1.1 | -9.9 | 12.8* | 5.5 | 5.4
COCc1[nH]nc2c1C(c1ccc(C)cc1)N(c1ccc(OC)cc1)C2=O (stereo unspecified) | -0.4 | 0.7 | / | 1.6 | / | /
C[C@H](CO)N1C[C@H](C)[C@@H](CN(C)C(=O)Nc2ccccc2)Oc2c(NS(=O)(=O)c3ccc(F)cc3)cccc2C1=O | 11.2* | 1.4 | -9.7 | 5.2 | -3.8 | -0.9
O=C(OCC#CCSc1nnc(-c2ccc(F)cc2)o1)c1ccc(F)cc1 | 6.3 | / | / | 10.5* | -8.4 | -6.3
SMILES | PLCb3 inh | MsrA inhibitor | MsrA act | PLCg1 inh | PLCg1 ctr | PLCb3 confirm
CC(=O)c1sc(NC(=O)c2cc(=O)c3ccccc3o2)nc1C | 3.1 | 1.1 | -1.2 | 0.5 | / | /
COc1ccc(C(=O)N/N=C/c2sc(N3CCOCC3)nc2-c2ccccc2)cc1OC | -36.8 | 1.4 | -2.7 | -20.5 | / | /
CCCCCCCCN1C(=O)[C@@H](CC(=O)N2CCN(C(=O)C3CC3)CC2)C[C@@]2(C(=O)OC)C1=C[C@H](COCc1ccccc1)O[C@@H]2C | 1.4 | / | / | -1.3 | / | /
CCCOc1ccc(Oc2cc(C)nc(SC)n2)nn1 | 13.2* | 0.7 | -4.6 | 6.5 | -8.2 | -1.8
CCN(c1cc(C)cc(C)c1)S(=O)(=O)c1nnc(NC(=O)c2ccco2)s1 | -26.1 | 3.6 | 3.4 | -12.7 | / | /
Cc1ccc(C)c(OCc2nc(-c3cccnc3)no2)c1 | 0.0 | -1.6 | -0.6 | 9.8* | -6.2 | -9.1
O=C(Nc1cccc(Cl)c1)Nc1cc(S(=O)(=O)N2CCOCC2)ccc1N1CCCC1 | -0.2 | -0.8 | -1.1 | 11.1* | -11.2 | -6.4
C=CCN1C(=O)[C@@H](CC(=O)NCc2cccc(C(F)(F)F)c2)[C@]2(C(=O)OCC)CCCCC/C=C/12 | -2.5 | / | / | -1.0 | / | /
Cc1nc([N+](=O)[O-])c(Sc2nc3ccc([N+](=O)[O-])cc3[nH]2)n1Cc1ccccc1 | 6.1 | 1.2 | -2.0 | 11.8* | 3.4 | -1.0
O=C(O)c1ccccc1-c1nc2ccccc2c(=O)[nH]1 | 6.3 | 0.6 | -1.4 | 9.9* | 1.6 | 0.4
NC(=O)CC(NC(=O)Cc1ccc(Br)cc1)c1ccc(NCc2ccc(F)cc2)c([N+](=O)[O-])c1 (stereo unspecified) | -1.9 | 2.9 | -1.6 | 1.0 | / | /
CCOC(=O)[C@]12CCC=C1N(Cc1ccc(Cl)cc1Cl)C(=O)[C@H](CC(=O)NCCc1ccccc1OC)C2 | 0.5 | 0.9 | -0.8 | 3.5 | / | /
CCN(C(=O)COC(=O)c1ccc(C=O)cc1)c1c(N)n(Cc2ccccc2)c(=O)[nH]c1=O | -24.1 | 0.5 | -3.3 | 18.9* | 0.1 | -13.4
C#CCNC(=O)C[C@H]1C[C@@]2(C(=O)OC)C(=C[C@H](COCc3ccccc3)O[C@@H]2C)N(CCC2=CCCCC2)C1=O | 0.6 | 0.1 | / | -0.8 | / | /
CC(=O)Nc1ccc(Sc2ccc([N+](=O)[O-])o2)cc1 | 3.6 | 1.3 | -1.8 | 10.2* | 4.7 | -6.5
CCOC(=O)Cc1csc(NC(=O)COc2ccccc2)n1 | 6.4 | 1.0 | -2.0 | 11.4* | -4.3 | -0.3
S=C(NCCCc1cnc[nH]1)NCCCN(Cc1ccc(Cl)cc1)c1ccc(Br)cn1 | 8.8 | -0.4 | -0.7 | 10.8* | 4.1 | 3.0
O=C1N(Cc2ccccc2)c2ccc(Br)cc2[C@]12C[C@H](O)CO2 | 5.5 | 1.2 | / | -0.1 | / | /
CCn1ncc2c(=O)c(C(=O)c3ccccc3)c[nH]c21 | -28.1 | 1.2 | / | -14.5 | / | /
CC(C)CN1CN2CCc3ccccc3C2CS1(=O)=O (stereo unspecified) | -0.3 | / | / | 0.4 | / | /
CC(C)(C)C1CCC2(CC1)CC(=O)c1ccccc1O2 (stereo unspecified) | 2.4 | 0.1 | -2.1 | -0.4 | / | /
Cn1cnnc1SCNC(=O)C(F)(F)F | 12.4* | 2.0 | 0.1 | 5.8 | -8.2 | -3.5
O=C(CN1C2=NCCCN2c2ccccc21)c1ccc([N+](=O)[O-])cc1 | 7.8 | 2.1 | 4.0 | 9.6* | -5.2 | -1.8
